# Results reported in PubChem BioAssay AID435030 (The Scripps Research Institute Molecular Screening Center, 2010).
# Hit rate of the full screen: of about 330,000 compounds, about 940 (0.28%) were called active. Cut-off read from the data, not from the text of the source: active = inhibition above about 12%; inactive = the rest. What follows is part of a selection rich in actives, with near analogues and random picks from the rest.
# Test: growth inhibition of E. coli expressing H. pylori AddAB, primary screen, AddAB inhibitor project, absorbance (AID 435030);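 note: 0% = vehicle wells of infected cells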
# Conditions: at 11.9 µM, active compounds read high
row,SMILES,inhibition
1,O=C(CCCN1C(=O)CCC1=O)Nc1ccc(Cl)c(C(F)(F)F)c1,2.75% (inactive)
2,COc1ccc(Cl)cc1C(=O)OCC(=O)NCc1cccs1,0.75% (inactive)
3,C#CCSc1nnc(-c2sc3ccccc3c2Cl)o1,1.12% (inactive)
4,COc1ccc(CC(=O)Nc2c(C(N)=O)oc3ccccc23)cc1,2.54% (inactive)
5,O=C(Cc1ccccc1)NNC1CC(=O)N(c2ccc(Br)cc2)C1=O (stereo not drawn),0.17% (inactive)
6,O=C1c2ccccc2NC(c2ccc(-c3cccc(Cl)c3)o2)N1O (stereo not drawn),21.1% (active)
7,Cc1cc(C)c(S(=O)(=O)N2CCCC2CNC(=O)c2ccc3c(c2)OCO3)c(C)c1 (stereo not drawn),2.32% (inactive)
8,Cc1ccccc1OCC(=O)NNC(=O)c1cc(S(=O)(=O)N(C)C)ccc1N1CCCC1,-1.04% (inactive)
9,CNc1ccc(SC#N)cc1,3.2% (inactive)
10,CCOc1ccccc1NC(=O)COc1ccc(S(=O)(=O)N2CCCC2)cc1,2.68% (inactive)
11,CCOc1ccc(N(CC(=O)Nc2ccccc2F)S(=O)(=O)c2c(C)[nH]c(=O)[nH]c2=O)cc1,3.71% (inactive)
12,O=C1N[C@H](Cc2ccccc2)C(=O)N[C@H]1Cc1cn(S(=O)(=O)c2ccccc2)c2ccccc12,3.88% (inactive)
13,O=C(Nc1ccc2c(c1)CCC2)c1ccc(Br)s1,0.08% (inactive)
14,CSC(=S)N/N=C/c1c[nH]c2ccccc12,14.4% (active)
15,O=C(NNC(=O)C1C2CCC(C2)C1C(=O)O)c1ccc(Cl)cc1 (stereo not drawn),-0.52% (inactive)
16,O=C(OCC1O[C@@H](OC(=O)c2cc(O)c(O)c(O)c2)[C@@H](OC(=O)c2cc(O)c(O)c(O)c2)[C@@H](OC(=O)c2cc(O)c(O)c(O)c2)[C@@H]1OC(=O)c1cc(O)c(O)c(O)c1)c1cc(O)c(O)c(O)c1 (stereo partly drawn),27.8% (active)
17,Cc1cc(=O)n2nc(N3CCCC(C(=O)NCCC4=CCCCC4)C3)sc2n1 (stereo not drawn),0.49% (inactive)
18,Cc1nnc(SCCCCSc2nnc(C)c(=O)[nH]2)[nH]c1=O,-1.42% (inactive)
19,CC(=O)Nc1ccc(NC(=O)CC2CCCC2)cc1,3.59% (inactive)
20,O=C(OCC(=O)c1cccs1)C1=COCCO1,3.94% (inactive)
21,Cc1ccc(Sc2ccncc2S(N)(=O)=O)cc1,4.14% (inactive)
22,Cc1csc(NC(=O)C2CCCN2C(=O)OCC(C)C)n1 (stereo not drawn),0.97% (inactive)

row,SMILES,inhibition
1,C=C1c2cccc(OC)c2O[C@H](C(=O)OCC)[C@@H]1CCCCCC,-0.56% (inactive)
2,Cc1cn(C2C=CC(CO)O2)c(=O)[nH]c1=O (stereo not drawn),20.5% (active)
3,COC(=O)C1=C(Nc2ccc(C)cc2)C=C(C)C(C(=O)OC)C1c1ccc(F)cc1 (stereo not drawn),1.3% (inactive)
4,Cc1cccc(NC(=O)c2ccc([N+](=O)[O-])o2)c1,38.2% (active)
5,CCCCNC(=O)c1cn(CC)c2cc(N3CCN(C(=O)c4ccco4)CC3)c(F)cc2c1=O,11.8% (inactive)
6,Cc1cnc(NC(=O)c2ccccn2)s1,-4.66% (inactive)
7,O=C(CCNC(=O)c1ccccc1)NN=Cc1ccc(Br)o1,-1.39% (inactive)
8,CC(=O)/C(=N\Nc1ccc(Cl)cc1Cl)Sc1cccc2cccnc12,-1.2% (inactive)
9,O=C(Oc1ccc([N+](=O)[O-])cc1)c1ccc2ccccc2n1,0.94% (inactive)
10,COc1ccc(C(=O)NCC(=O)N/N=C/c2ccc([N+](=O)[O-])o2)cc1OC,9.43% (inactive)
11,CC1(C)CC(N2CCN(C(c3ccccc3)c3ccccc3)CC2)=CC(=[N+]2CCCCC2)C1,1.52% (inactive)
12,C=CCOc1cccc(CNCc2cccnc2)c1,4.34% (inactive)
13,CCOc1cc(S(=O)(=O)NCc2ccc3c(c2)OCO3)ccc1F,1.89% (inactive)
14,CC[C@H]1OC(=O)[C@H](C)[C@@H](O[C@H]2C[C@@](C)(OC)[C@@H](O)[C@H](C)O2)[C@H](C)[C@@H](O[C@@H]2O[C@H](C)C[C@H](N(C)C)[C@H]2O)[C@](C)(O)C[C@@H](C)[C@@H]2N[C@@H](COCCOC)O[C@H]([C@H]2C)[C@]1(C)O,41% (active)
15,O=C(OCC(=O)N1CCN(C(=O)c2ccco2)CC1)c1c(Cl)cccc1Cl,1.58% (inactive)
16,COC(=O)c1cc(S(=O)(=O)N2CCC(C(N)=O)CC2)oc1C,-2.11% (inactive)
17,CCC(C)[C@H]1COCCS(=O)(=O)N1Cc1ccc(C)cc1 (stereo partly drawn),2.11% (inactive)
18,CCC(=C/c1sc2ccc3ccccc3c2[n+]1C)/C=C1\Sc2ccc3ccccc3c2N1C,9.85% (inactive)
19,O=C(O)c1cccc(NC(=S)N/N=C/c2c[nH]c3ccccc23)c1,3.31% (inactive)
20,CCn1cc(S(=O)(=O)c2cccc(C)c2)c(=O)c2cc(F)c(N3CCN(C)CC3)cc21,-1.64% (inactive)
21,Oc1cccc(/C=N/Nc2ccc(Cl)nn2)c1O,13.3% (active)
22,CC(=O)Nc1ccc(CN2CCN(Cc3ccc(F)c(F)c3)C(CCO)C2)cc1 (stereo not drawn),2.22% (inactive)

row,SMILES,inhibition
1,C/[N+]([O-])=C\c1ccc([N+](=O)[O-])o1,79% (active)
2,COC(=O)c1oc2ccc(Br)cc2c1NC(C)=O,-2.24% (inactive)
3,O=C(CSc1ccc(-c2ccco2)nn1)Nc1cccc(F)c1,1.52% (inactive)
4,Cc1ccc(-c2nnc(CN3CCN(C)CC3)o2)cc1,-0.67% (inactive)
5,CCN1CCC2(CCN(Cc3cn[nH]c3-c3ccc(OC)c(F)c3)C2)C1 (stereo not drawn),0.65% (inactive)
6,COc1ccc(NC(=O)C(Br)C(C)C)cc1 (stereo not drawn),0.42% (inactive)
7,Cc1cn(C2OC[C@@H](O)[C@@H]2CO)c(=O)[nH]c1=O (stereo partly drawn),0.5% (inactive)
8,CCCCNC(=O)C1(c2ccc(OC)cc2)CCOCC1,0.97% (inactive)
9,CCOC(=O)N1CCC(Nc2c(NCCCN3CCN(c4ccc(OC)cc4)CC3)c(=O)c2=O)CC1,2.85% (inactive)
10,CCn1cc(C(=O)NCCC(=O)NCCO)c(=O)c2cc3c(cc21)OCO3,-2.55% (inactive)
11,C=C1c2c(Cl)ccc(O)c2C(O)=C2C(=O)[C@]3(O)C(O)=C(C(N)=O)C(=O)[C@@H](N(C)C)[C@@H]3[C@@H](O)C12 (stereo partly drawn),103% (active)
12,O=C(NC(Cc1ccccc1)C(=O)O)/C(=C\c1ccccc1)NC(=O)c1ccco1 (stereo not drawn),0.08% (inactive)
13,COc1cccc(/C=N/Nc2ncc(C(F)(F)F)cc2Cl)c1O,12.5% (active)
14,COc1cccc(C(=O)N2CCC(n3nccc3NC(=O)C3CCOC3)CC2)c1 (stereo not drawn),0.08% (inactive)
15,O=C1Nc2cc(Cl)c(Cl)cc2N(O)N1c1cc(Cl)cc(Cl)c1,-1% (inactive)
16,C=CC(=O)OCCOCCOCCOCCOC(=O)C=C,-0.85% (inactive)
17,O=C(COC(=O)Cn1[nH]c(=O)c2ccccc2c1=O)Nc1c(Cl)cccc1C(F)(F)F,-0.85% (inactive)
18,Cc1ccc(C23CC4CC(CC(C(=O)NCC(=O)O)(C4)C2)C3)cc1,1.92% (inactive)
19,O=C(NCC1CCCO1)/C(=C/c1ccc(Cl)cc1)NC(=O)c1ccccc1 (stereo not drawn),3.87% (inactive)
20,O=C(OCC(=O)c1cccs1)c1ccc([N+](=O)[O-])o1,16.4% (active)
21,CN(NC(=O)C1CC(=O)N(c2ccccc2)C1)C1=NS(=O)(=O)c2ccccc21 (stereo not drawn),1% (inactive)
22,CC1CN(C(=S)Nc2ccccc2F)CC(C)O1 (stereo not drawn),-1.09% (inactive)

row,SMILES,inhibition
1,O=C1CCC(=O)N(O)CCCCCNC(=O)CCC(=O)N(O)CCCCCNC(=O)CCC(=O)N(O)CCCCCN1,35.8% (active)
2,O=C(O)C(c1ccccc1)N1C(=O)/C(=C\c2ccc(-c3cccc(Cl)c3)o2)SC1=S (stereo not drawn),1.17% (inactive)
3,CS(=O)(=O)N(CC(=O)Nc1ccc(Cl)c(Cl)c1)C1CCCCC1,-0.7% (inactive)
4,Cc1ccc(NC(=O)C(C)Sc2nnc(C3CC3)n2C2CC2)cc1S(=O)(=O)N1CCOCC1 (stereo not drawn),-0.26% (inactive)
5,O=C(NNC(=O)C1CCCC1)c1ccc(F)cc1,-2.96% (inactive)
6,CSCc1ccc(C(=O)Nc2cc(C)cc(C)c2)cc1,0.9% (inactive)
7,O=C(Nc1cccc(O)c1)c1ccc(C(=O)c2ccccc2)o1,1.45% (inactive)
8,CC(=O)c1c(C)n([O-])c2ccccc2[n+]1=O,38.5% (active)
9,CCNc1nc(NC(C)C)nc(N2CC(=O)N(CC(=O)OCC)C2=N)n1,-0.43% (inactive)
10,Cn1ccc(=Nc2ccc(NC(=O)c3ccc(N=c4ccn(C)c5ccc([N+](=O)[O-])cc45)cc3)cc2)cc1,95.1% (active)
11,O=c1ccc2c(-c3ccccc3S(=O)(=O)O)c3ccc(O)c(O)c3oc-2c1O,22.5% (active)
12,O=C(Cn1c(=O)sc2ccccc21)Nc1nc2c(s1)CCCC2,12.5% (active)
13,O=C(COC(=O)c1ccc([N+](=O)[O-])o1)NC12CC3CC(CC(C3)C1)C2,2.74% (inactive)
14,COc1ccc(CNC(=O)C[C@H]2C[C@H](C(=O)N3CCOCC3)[C@@]3(C)c4[nH]c5cc(CCC(=O)N(C)C)ccc5c4CCN3C2=O)cc1OC,-1.37% (inactive)
15,O=C(CCc1ccc(S(=O)(=O)N2CCOCC2)cc1)OCC(=O)c1ccc(Br)cc1,3.02% (inactive)
16,Brc1cnc(N2CCCC2)nc1N1CCCCC1,2.22% (inactive)
17,Cc1c(C=O)c2ccccc2n1CC(=O)O,-5.83% (inactive)
18,Cc1occc(=O)c1OCc1c(Cl)cccc1Cl,-0.74% (inactive)
19,COc1cc(C)c(C(C)C)cc1S(=O)(=O)n1ccnc1,2.64% (inactive)
20,Cc1nn(C)c(C)c1Sc1ccccc1N,-0.51% (inactive)
21,O=C(Nc1ccc(Br)cn1)c1ccc([N+](=O)[O-])o1,97.7% (active)
22,CS(=O)(=O)c1ccc(Cl)c(NC(=O)COC(=O)c2ncc(Cl)c(Cl)c2Cl)c1,1.36% (inactive)
